# Source: PubChem BioAssay (Tox21)
# Unmarked numbers belong to inactive results. Activity calls are given as the source filed them. The call rests on the fitted dose curve; in most records, active means well fitted curve in the direction sought with a large enough effect in the repeat runs; inconclusive means weak or mixed curves; inactive means flat fitted curve, though single readings scatter.
# Test: qHTS assay to test for compound auto fluorescence at 590 nm (red) in HepG2 cells (AID 720674)
# Conditions: HepG2 autofluorescence, red 540/590 nm, 1 h; series mostly up to 91.3 µM; fluorescence, relative to Rose Bengal: at the top concentration
# Outline: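 Fluorescence at 590 nm emission following 540 nm excitation was recorded from HepG2 wells one hour after compound transfer, with DMSO-only wells as vehicle and Rose Bengal sodium equivalency as the scale.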
# On the % scale 0 is the no-effect control and ±100 the full control effect.
SMILES,"fluorescence, relative to Rose Bengal",Potency
CC(=O)c1ccc2c(c1)N(CCCN(C)C)c1ccccc1S2,-0.407% [at 18.6 µM],
O=C1c2ccccc2S(=O)(=O)N1CCCCN1CCN(c2ncccn2)CC1,0.509% [at 46 µM],
CN(C)c1ccc(C(c2ccccc2)c2ccc(N(C)C)cc2)cc1,-0.0759%,
Cc1oc2c(NC(=O)c3c(Cl)cccc3Cl)cccc2c1C(C)(C)O,0.0411%,
O=S(c1cc(Cl)cc(Cl)c1O)c1cc(Cl)cc(Cl)c1O,-0.0293% [at 46 µM],
C=CC1CC2C=CC1C2 (configuration not stated),-0.0026%,
ClCCOCCOCCCl,0.202%,
OCc1cc(C(O)CNCCCCCCOCCCCc2ccccc2)ccc1O (configuration not stated),,inactive
Nc1cccc([N+](=O)[O-])c1,0.0593%,
O=C(NCCO[N+](=O)[O-])c1cccnc1,-0.643% [at 46 µM],
O=CC1CC=CCC1 (configuration not stated),0.0063%,
CCCCCC[C@@H](O)C/C=C\CCCCCCCC(=O)OC,-0.0318%,
O=C(O)c1ccco1,-0.0678%,
C=CCOC(=O)CCC1CCCCC1,-0.104%,
O=C(O)CNCC(=O)O,-0.419% [at 3.72 µM],
CNCCCN1c2ccccc2CCc2ccccc21,-0.337% [at 18.6 µM],

SMILES,"fluorescence, relative to Rose Bengal",Potency
CC(=O)NO,-0.227% [at 46 µM],
Nc1ccccc1S(=O)(=O)c1ccccc1,0.0071%,
NCc1ccccc1Sc1ccccc1CO,-0.0165% [at 46 µM],
CCOCC(O)COc1ccc(NC(=O)CC[S+](C)C)cc1 (configuration not stated),0.276% [at 46 µM],
C[N+](C)(C)CCOC(=O)CCC(=O)OCC[N+](C)(C)C,-0.54% [at 46 µM],
NC(=O)C(c1ccccc1)(c1ccccc1)[C@@H]1CCN(CCc2ccc3c(c2)CCO3)C1,-0.552% [at 46 µM],
C=C(C)C(=O)OCCOCC,0.167%,
Cn1c(=O)cc(Oc2ccc(F)cc2F)c2cnc(NCC(C)(C)O)nc21,-0.0121%,
C/C(=C(\CCOP(=O)(O)O)SC(=O)c1ccccc1)N(C=O)Cc1cnc(C)nc1N,-0.226% [at 18.6 µM],
c1ccc(C(O[C@H]2CCCN(CCc3ccc4c(c3)OCO4)C2)c2ccccc2)cc1,0.036% [at 46 µM],
COc1ccc(C(=O)N2CCN(CC(=O)N3CCOCC3)CC2)cc1,-0.417% [at 46 µM],
C/C=C/C(=O)CC,-0.234% [at 18.6 µM],
COc1ccc(S(=O)(=O)N2C(=O)[C@@](c3ccccc3OC)(N3C[C@H](O)C[C@H]3C(=O)N(C)C)c3cc(Cl)ccc32)c(OC)c1,-0.0487%,
C#CCN(C)CCCOc1ccc(Cl)cc1Cl,0.11% [at 46 µM],
CCCCC(CC)COC(=O)COc1ccc(Cl)cc1Cl (configuration not stated),0.111% [at 95.7 µM],
CC(=O)OC[C@H]1O[C@@H](n2ncc(=O)[nH]c2=O)[C@H](OC(C)=O)[C@@H]1OC(C)=O,0.0914% [at 46 µM],
